NPC1 promoter act – activators of NPC1 promoter | Huh7 NPC1 promoter luciferase reporter, 24 h | Potency, µM (highest dose often 9.22 µM), for the others: at the highest dose activation, hits mostly activators | 2.4% of 320,000 active; further: % of control where 0% means no effect; nearly all actives have a fitted effect of over 60% in size
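In 1536-well qHTS, Huh7 cells harboring an NPC1 promoter–luciferase construct received compound for 24 h; activation was quantified by luminescence following luciferase reagent addition.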
Rab9 promoter act – activates the Rab9 promoter; Potency, µM (top dose mostly 9.22 µM), without a hit: at the highest dose activation, negative = inhibition, actives largely listed as activators; AID 485297; Huh7 Rab9 promoter-luciferase reporter, luminescence, 24 h; 2.8% of 320,000 active; further: % of control where 0% means no effect; nearly all actives have a fitted effect of over 60% in size
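Huh7 cells stably carrying Rab9 promoter–luciferase reporter, plated 1500 cells/well, compound added after 2 h and incubated 24 h at 37 °C; luciferase luminescence then read after 10 min with detection reagent.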
SMN2 splice enh – increases expression of the SMN2 splice variant | HEK293 SMN2-luciferase splicing reporter, luminescence, 30-36 h | Potency, µM (highest dose often 46.1 µM), for the others: at the highest dose activity change, positive = activation, actives largely listed as activators | 2.8% of 210,000 active | AID 1458; further: % of control where 0% means no effect; nearly all actives have a fitted effect of over 55% in size
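HEK293 cells carry an SMN2 minigene-luciferase reporter in which exon 7 inclusion puts luciferase in frame. Cells were seeded at 2000 cells/well, attached for 10-12 hours, then exposed to compounds for 30-36 hours at 37C before ONE-Glo luminescence.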
FLuc counter – inhibits or activates purified firefly luciferase, miR-21 counter-screen. 6.9% of 360,000 active. P08659. AID 588342. Potency, µM (titrated, usually from 57.5 µM), for the others: top-dose activity change, negative = inhibition, most hits filed as inhibitors. purified FLuc, Km substrates, luminescence inhibition;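 further: plate controls were vehicle for no effect and reference inhibitor for full effect; nearly all actives have a fitted effect of over 55% in size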
Target sequence (P08659 whole entry, looked up): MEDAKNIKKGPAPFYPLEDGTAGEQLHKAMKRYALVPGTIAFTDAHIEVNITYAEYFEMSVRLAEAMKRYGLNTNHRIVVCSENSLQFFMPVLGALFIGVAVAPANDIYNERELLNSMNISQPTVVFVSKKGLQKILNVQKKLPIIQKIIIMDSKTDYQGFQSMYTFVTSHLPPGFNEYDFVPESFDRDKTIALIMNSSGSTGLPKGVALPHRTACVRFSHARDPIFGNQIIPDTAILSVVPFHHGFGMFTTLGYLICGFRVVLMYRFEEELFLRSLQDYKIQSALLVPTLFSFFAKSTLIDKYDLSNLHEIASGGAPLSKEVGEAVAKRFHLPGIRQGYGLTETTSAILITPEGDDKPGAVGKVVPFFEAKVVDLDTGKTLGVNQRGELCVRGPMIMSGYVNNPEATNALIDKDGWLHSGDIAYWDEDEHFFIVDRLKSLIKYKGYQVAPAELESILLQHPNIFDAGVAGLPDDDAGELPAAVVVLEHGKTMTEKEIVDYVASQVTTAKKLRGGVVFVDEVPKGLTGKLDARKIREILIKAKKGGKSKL
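Purified P. pyralis luciferase, 10 nM final, with Km-level 10 uM D-luciferin and 10 uM ATP in 50 mM Tris acetate pH 7.5, 10 mM Mg acetate, 0.01% Tween-20, 0.05% BSA; 6-point qHTS titration about 60 µM downward; luminescence read.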
ELG1 genotox – inducers of genotoxicity in HEK293T ELG1-luciferase cells; 1.3% of 330,000 active; HEK293T ELG1-luciferase reporter, luminescence, 16 h; AID 504466; Potency, µM (highest dose often 46 µM), without a hit: at the highest dose activity change, positive = activation, usual class: activators; further: % of control where 0% means no effect; nearly all actives have a fitted effect of over 60% in size
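Cells (2,000/well) expressing the ELG1-luciferase fusion are dosed by pin tool and kept 16 hr at 37 °C, 5% CO2. Signal comes from ONE-Glo luciferase reagent after 30 min at room temperature.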
KinaseGlo FLuc – Kinase-Glo luciferase inhibition (counter-screen); Q27757; Kinase-Glo luciferase, ATP luminescence, 8 min; Potency, µM (top dose mostly 38.3 µM), inactives show at the top dose activity change, negative = inhibition, actives largely listed as inhibitors; 0.28% of 200,000 active; AID 1379; further: on the % scale 0 is the no-effect control and ±100 the full control effect; nearly all actives have a fitted effect of over 60% in size
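Recombinant Kinase-Glo luciferase, 10 uM ATP (linear range), luciferin; imidazole pH 7.2 / KCl / MgCl2 / Tween / BSA buffer; 8 min RT; luminescence.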
* marks the source's active call; other numbers are inactive results; ? = inconclusive; . = no result given; [ ] = remark or other dose. In the library only some 7.4% were active in any assay of this set; here they are far more common. The call rests on the fitted dose curve; in most records, active means well fitted curve in the direction sought with a large enough effect; inconclusive means small, poorly fitted or top-dose-only effect, or another doubt; inactive means no such curve, though single readings can be large; an effect the other way counts as inactive or inconclusive. Potency means the concentration at half of the fitted maximal effect.

SMILES	NPC1 promoter act	Rab9 promoter act	SMN2 splice enh	FLuc counter	ELG1 genotox	KinaseGlo FLuc
O=C(NNc1c2ccccc2nc2ccccc12)c1ccc(O)cc1O	-1%	-3%	-3%	13µM*	-1%	-11%
O=C(NCC1CCCO1)c1ccc2c(c1)OCO2 (centres undefined)	5%	19%	-6%	4%	10%	-5%
Cc1ccc(N/N=C/c2c(O)cc(C)oc2=O)cc1	4%	0%	-46%	13µM*	7%	-3%
Cc1ccc(O)c(NC(=O)/C=C/C(=O)O)c1	-4%	-3%	-18%	3%	1%	1%
Cc1ccc(CNC(=O)C2(S(=O)(=O)c3ccc(C)cc3)CC2)cc1	-3%	5%	.	5%	-7%	.
CN(C)CCn1c(CO)nc2c1c(=O)n(C)c(=O)n2C	.	.	-7%[9.22 µM]	.	.	-5%[7.66 µM]
O=C(NNC(=O)c1cc2cc(OC(F)(F)F)ccc2[nH]1)c1cccc(C(F)(F)F)c1	-2%	1%	.	-1%	-4%	.
O=C(Nc1nnc(-c2ccco2)s1)c1ccccc1	0.79µM*	0.4µM*	2µM*	3µM*	1.2µM*	-7%
COC(=O)c1ccc(OCC(=O)c2cccc(OC)c2)cc1	?	?	5.6µM*	24µM*	?	-5%
COc1ccc(-c2nnc(SCC(=O)Oc3ccc(C)cc3)o2)cc1	0%	0%	8%	?	0%	0%
COc1ccc(OC)c(NC(=O)c2ccc(CSc3nnc(C)s3)cc2)c1	-2%	-1%	-11%	?	-4%	-1%
O=c1c2c3c(sc2nc(NCCO)n1Cc1ccco1)CCCCC3	14%	13%	41%	15µM*	17%	-1%
C=CCn1c(=O)c2ccccc2n2c(SCc3nc4ccccc4s3)nnc12	5%	?	-26%	12µM*	?	12%
O=C(Nc1ccc(F)cc1F)C1CCCN(c2ncnc3c2nc2n3CCCCC2)C1 (centres undefined)	-3%	-2%	.	5%	-6%	.
O=C(CSc1nnc2[nH]c(=O)cc(-c3ccccc3)n12)Nc1ccccc1C(F)(F)F	.	.	.	2.7µM*	.	.
CC(C)(C)c1ccc(NC(=O)CON=C(N)c2ccccc2)cc1	-2%	-2%	.	?	2%	.
CC(=O)Nc1cccc(Cn2cccn2)c1	0%	-6%	8%	1%	13%	-2%
COc1ccc(C)cc1NC(=O)Cn1c(=O)ccc2cc(S(=O)(=O)N3CCC(C)CC3)ccc21	.	.	.	-3%	.	.
CC(C)(C)C(=O)OCc1cn(-c2ccccc2)nn1	?	13%	8%	?	14%	-1%
Nc1nonc1-c1noc(CCCN2C(=O)c3ccccc3C2=O)n1	?	?	?	24µM*	?	-3%
COC(=O)c1sccc1NC(=O)Nc1cccc(OC)c1	0%	2%	.	8.5µM*	5%	.
COc1ccc(OC)c(NC(=O)Cn2c(C)nc3ccccc3c2=O)c1	3.2µM*	19%	.	9.5µM*	?	0%
O=C(c1ccc2c3n(nc2c1)-c1ccccc1CO3)N1CCOCC1	1.6µM*	1µM*	.	4.8µM*	?	.
CC(C)CCNc1ncnc2c1cnn2-c1cccc(Cl)c1	.	.	.	17µM*	.	.
Cc1ccc(-c2cc(C(=O)Nc3ccc(S(=O)(=O)Nc4nc(C)cc(C)n4)cc3)c3ccccc3n2)cc1	1%	3%	14µM*	17µM*	2%	0%
SMILES	NPC1 promoter act	Rab9 promoter act	SMN2 splice enh	FLuc counter	ELG1 genotox	KinaseGlo FLuc
O=C(O)c1ccc2c(c1)C(=O)N(c1ccc([N+](=O)[O-])cn1)C2=O	0%	-9%	.	-1%	1%	.
O=C(Nc1ccc2nc(-c3ccco3)[nH]c2c1)c1cccs1	?	3.2µM*	11µM*	2.7µM*	5%	?
CCOc1ccccc1NC(=O)CCc1c(C)nn(-c2ccc(N3CCCCC3)nn2)c1C	3%	21%	.	11µM*	-6%	.
COc1ccc(-c2cc(=Nc3ccc(C(=O)O)cc3)c3cc(C)ccc3o2)cc1	?	?	18µM*	9.5µM*	?	-1%
COc1cc(/C=C2\SC(c3ccccc3)=NC2=O)cc(Cl)c1O	-7%	-17%	-11%	11µM*	0%	?
CN(C)S(=O)(=O)c1ccc(-c2ccccc2)cc1	3%	8%	-10%	-15%	-2%	2%
Cc1cc(Br)cc(/C=N/NC(=O)c2ccc3c(c2)OCO3)c1O	-30%	-6%	.	?	13%	.
CCOC(=O)Nc1ccc(C(=O)/C=C/c2ccccc2)cc1	17%	-49%	.	17µM*	7%	.
c1ccc(Cn2cc(-c3ccccc3)cn2)cc1	14%	0%	.	?	14%	.
CC(C)N1CCc2c(sc(NC(=O)c3ccc4ccccc4c3)c2C(N)=O)C1	-4%	2%	.	6µM*	9%	.
C=CCNC(=S)NC(=O)c1ccc(C)c(Br)c1	20%	?	14µM*	17µM*	?	-3%
O=C(Nc1ccccc1)N1CCCC(c2nc(-c3cccs3)no2)C1 (centres undefined)	15%	6%	-28%	?	-5%	-6%
COc1cccc(/C=N/NC(=O)c2[nH]nc3c2CCc2ccccc2-3)c1	-23%	-18%	.	?	6%	.
COC(=O)C1=C(C)NC(=O)/C1=C\c1cc(C)n(-c2cccc(C)c2)c1C	2%	18%	-36%	27µM*	8%	-2%
CCC(=O)Nc1nnc(SCC(=O)Nc2cccc(Cl)c2)s1	-4%	-3%	.	-17%	-5%	.
Cc1cc(C)nc(NC(=O)CSc2nc3ccccc3s2)n1	?	3.2µM*	6%	12µM*	5.8µM*	5%
CCOc1ccc(NC(=O)CN(C)C(=O)c2ccccc2OCc2c(C)noc2C)cc1OCC	-3%	-5%	.	-1%	0%	.
Cc1ccc(-n2nnc(-c3cccnc3Cl)n2)cc1	0.79µM*	0.79µM*	.	0.76µM*	5.8µM*	.
O=C(Cc1ccc(F)cc1)NCCc1csc(-c2cccc(F)c2)n1	.	.	.	-3%	.	.
CC(=O)c1sc2c(c1C)c(=O)n(-c1ccc(Cl)cc1)c(=O)n2Cc1ccc(Cl)cc1	.	.	3%	1%	.	.
O=C(Cc1ccccc1F)Nc1ccc(SC(F)F)cc1	4µM*	1.6µM*	13µM*	5.4µM*	?	-1%
CCOC(=O)c1ccc(NC(=S)NNC(=O)c2cc(-c3cccnc3)nc3ccccc23)cc1	4%	11%	.	21µM*	-17%	.
COc1ccc(NC(=O)N2CCCc3ccccc32)cc1	13%	5%	-6%	?	21%	11%

Source: PubChem (National Center for Advancing Translational Sciences (NCATS))
